This is an account of results in PubChem BioAssay (NCI).

Each structure is given as a SMILES string. Compounds without any hit were thinned out: in the full panel of roughly 83,000, 20% have a hit.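 Each cell line was grown in a 96-well plate and treated with one concentration of compound for 48 hours. Values below 10 were considered active.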 A number with no mark means an inactive call. Activity calls are given as the source filed them.

Among the test systems are SR leukemia; RPMI-8226 leukemia; OVCAR-8 ovarian; OVCAR-5 ovarian; OVCAR-4 ovarian; SK-OV-3 ovarian; IGROV1 ovarian; OVCAR-3 ovarian; HS 578T breast; NCI/ADR-RES ovarian; T-47D breast; BT-549 breast; MDA-MB-435 melanoma; SW-620 colon; MCF7 breast; HCT-116 colon; HCC-2998 colon; KM12 colon.
What all share (assay): NCI-60 one-dose screen, 48 h (100 = growth as untreated, 0 = no growth, -100 = all killed)
Common to all, as to settings: 10 µM unless noted

With `O=C(O)c1ccc(-n2cc(CNc3cccc(Cl)c3)c(-c3ccc(F)cc3)n2)cc1`, the growth was 130% with SR leukemia; 89.2% in the experiment with RPMI-8226 leukemia; 96.3% with OVCAR-8 ovarian; 112% in the experiment with OVCAR-5 ovarian; 100% in the experiment with OVCAR-4 ovarian; 106% in the experiment on SK-OV-3 ovarian. The growth was 102% in the experiment on IGROV1 ovarian; 106% in the experiment with OVCAR-3 ovarian; 106% in the experiment with HS 578T breast; 97.9% in the experiment on NCI/ADR-RES ovarian; 92.1% in the experiment on T-47D breast; 108% with BT-549 breast. For the same compound, the growth was 102% with MDA-MB-435 melanoma; 110% in the experiment on SW-620 colon; 70% with MCF7 breast; 89.2% in the experiment on HCT-116 colon; 105% in the experiment on HCC-2998 colon; 94.2% in the experiment with KM12 colon.

Regarding `C=CCn1c(SCC(=O)Nc2ccc(C(=O)/C=C/c3ccc(Br)cc3)cc2)nnc1-c1c[nH]c2ccccc12`, the growth was 70.3% in the experiment on SR leukemia; 3.64% (active) in the experiment with RPMI-8226 leukemia; 81.2% with OVCAR-8 ovarian; 99.4% in the experiment on OVCAR-5 ovarian; 74.7% in the experiment with OVCAR-4 ovarian; 91.8% in the experiment with SK-OV-3 ovarian. The growth in the experiment with IGROV1 ovarian is 76.4%; with OVCAR-3 ovarian, 86.9%; with HS 578T breast it was 89.9%; in the experiment with NCI/ADR-RES ovarian, 101%; with T-47D breast, 60.7%; in the experiment with BT-549 breast, 119%. In addition, the growth in the experiment on MDA-MB-435 melanoma is 94.7%; in the experiment on SW-620 colon, 92.3%; in the experiment with MCF7 breast, 22.8%; in the experiment on HCT-116 colon, -60.7% (active); in the experiment on HCC-2998 colon, 109%; in the experiment on KM12 colon, 89.3%.

Turning to `COc1ccccc1N1CCN(C2=CC(=O)C(C)=C(C)C2=O)CC1`, the growth was 119% with SR leukemia; 101% in the experiment with RPMI-8226 leukemia; 100% in the experiment with OVCAR-8 ovarian; 107% in the experiment on OVCAR-5 ovarian; 93.2% with OVCAR-4 ovarian; 109% with SK-OV-3 ovarian. Besides, the growth in the experiment with IGROV1 ovarian is 112%; in the experiment on OVCAR-3 ovarian it was 110%; in the experiment with HS 578T breast, 103%; in the experiment with NCI/ADR-RES ovarian, 98.6%; in the experiment on T-47D breast, 91.1%; in the experiment with BT-549 breast it was 104%. Also, the growth in the experiment with MDA-MB-435 melanoma was 106%; with SW-620 colon, 105%; with MCF7 breast, 83.5%; with HCT-116 colon, 106%; in the experiment with HCC-2998 colon, 110%; in the experiment on KM12 colon, 105%.

Take `O=C(NNc1nc2cc(F)cc(F)c2n2cccc12)c1cnccn1`: the growth is 8.81% (active) with SR leukemia; 18.3% in the experiment on RPMI-8226 leukemia; 12.7% in the experiment on OVCAR-8 ovarian; 33.1% in the experiment on OVCAR-5 ovarian; 16.2% in the experiment on OVCAR-4 ovarian; 4.18% (active) in the experiment with SK-OV-3 ovarian. The growth with IGROV1 ovarian is 15%; in the experiment with OVCAR-3 ovarian it was 30.2%; in the experiment with HS 578T breast, 64.4%; with NCI/ADR-RES ovarian it was 3.06% (active); in the experiment with T-47D breast, 10.3%; in the experiment on BT-549 breast, 24.1%. For the same compound, the growth was 31.3% in the experiment on MDA-MB-435 melanoma; 21.7% in the experiment with SW-620 colon; 3.97% (active) in the experiment on MCF7 breast; 12.3% with HCT-116 colon; 49.9% in the experiment with HCC-2998 colon; 28.7% in the experiment on KM12 colon.

Take `COc1ccc(Cn2cc3c(c2-c2cc(OC)c(OC)c(OC)c2)CCc2c(CN4CCCC4)noc2-3)cc1`: the growth in the experiment on SR leukemia was 29%; in the experiment with RPMI-8226 leukemia, 21%; in the experiment with OVCAR-8 ovarian, 42.5%; in the experiment on OVCAR-5 ovarian, 27.9%; in the experiment with OVCAR-4 ovarian, 55.2%; with SK-OV-3 ovarian, 41%. The growth in the experiment on IGROV1 ovarian is 29.9%; with OVCAR-3 ovarian, -16% (active); in the experiment on HS 578T breast, 10.3%; in the experiment on NCI/ADR-RES ovarian it was 9.19% (active); in the experiment with T-47D breast, 42.9%; with BT-549 breast, 76%. The growth was -39.2% (active) in the experiment with MDA-MB-435 melanoma; 26.4% in the experiment with SW-620 colon; 15.5% in the experiment with MCF7 breast; 18% in the experiment with HCT-116 colon; 24.9% in the experiment with HCC-2998 colon; 14.9% in the experiment with KM12 colon.

For `CCCCCc1ccc(S(=O)(=O)Nc2cccc(-c3csc(NCCN4CCN(C)CC4)n3)c2)cc1`, the growth was -6.54% (active) in the experiment on SR leukemia; -21.4% (active) in the experiment on RPMI-8226 leukemia; 94.2% with OVCAR-8 ovarian; 94.1% with OVCAR-5 ovarian; 84.5% in the experiment with OVCAR-4 ovarian; 92.4% with SK-OV-3 ovarian. The growth in the experiment on IGROV1 ovarian was 79.9%; in the experiment on OVCAR-3 ovarian, 68.1%; in the experiment with HS 578T breast it was 87%; with NCI/ADR-RES ovarian, 85.7%; in the experiment on T-47D breast it was 80.1%; in the experiment on BT-549 breast, 95.1%. The growth in the experiment with MDA-MB-435 melanoma was 29.7%; in the experiment with SW-620 colon, 2.57% (active); in the experiment on MCF7 breast it was 15.5%; in the experiment with HCT-116 colon it was 4.07% (active); in the experiment on HCC-2998 colon it was -6.69% (active); with KM12 colon it was 77.7%.

As to `C=CCN(C)S(=O)(=O)/N=C1\NC(=O)NC1=C(Cl)Cl`, the growth with SR leukemia is -18.7% (active); in the experiment on RPMI-8226 leukemia, 5.23% (active); in the experiment with OVCAR-8 ovarian, 61.2%; in the experiment with OVCAR-5 ovarian, -37.5% (active); with OVCAR-4 ovarian, 89.1%; in the experiment with SK-OV-3 ovarian, 104%. Also, the growth in the experiment on IGROV1 ovarian is -37.4% (active); with OVCAR-3 ovarian, -84.3% (active); with HS 578T breast, 80.5%; in the experiment on NCI/ADR-RES ovarian, 72.5%; in the experiment on T-47D breast, 55.1%; in the experiment on BT-549 breast, 89.1%. Besides, the growth in the experiment with MDA-MB-435 melanoma is 34.4%; in the experiment on SW-620 colon, -61.9% (active); with MCF7 breast it was 11.9%; in the experiment on HCT-116 colon, 1.54% (active); in the experiment on HCC-2998 colon, 40.1%; in the experiment with KM12 colon it was 7.25% (active).

Turning to `O=C1Nc2ccccc2/C1=C/c1ccc(CO)n1-c1ccc(Cl)cc1`, the growth in the experiment with SR leukemia is 35.5%; in the experiment with RPMI-8226 leukemia, 53.2%; with OVCAR-8 ovarian, 85.9%; with OVCAR-5 ovarian it was 89.8%; in the experiment with OVCAR-4 ovarian it was 89.9%; in the experiment on SK-OV-3 ovarian, 80%. Further, the growth with IGROV1 ovarian is 48.1%; in the experiment on OVCAR-3 ovarian, 31.7%; with HS 578T breast, 59%; with NCI/ADR-RES ovarian, 33.9%; with T-47D breast, 62.9%; in the experiment with BT-549 breast, 55.3%. The growth is -25.5% (active) in the experiment with MDA-MB-435 melanoma; 32.4% with SW-620 colon; 24.1% in the experiment with MCF7 breast; 23.8% in the experiment with HCT-116 colon; 78.3% in the experiment with HCC-2998 colon; 13.4% in the experiment with KM12 colon.
